Rows were chosen to be rich in hits. Some 7.4% of all compounds tested hit in one or more screens of this group.
NIH3T3 tox: kills NIH 3T3 cells; NIH 3T3 viability, CellTiter-Glo ATP luminescence, 48-72 h; 94,000 compounds, 4.3% hits; AID 1345082; Potency, µM (series often up to 96.7 µM), without a hit: at the top dose activity change, negative = cytotoxicity, most hits filed as inhibitors; further: nearly all actives have a fitted effect of over 55% in size
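NIH 3T3 cells at 400 cells/well received 23 nL of compound by pintool and were incubated 48 or 72 h at 37 °C. Viability was read as ATP-coupled CellTiter-Glo luminescence.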
Luciferase inh: blocks purified firefly luciferase enzyme activity; purified P. pyralis luciferase, luminescence, biochemical; 76,000 compounds, 2.5% hits; Potency, µM (top dose mostly 115 µM), most hits filed as inhibitors; P08659; AID 1347043; further: nearly all actives have a fitted effect of over 65% in size
Target sequence (P08659 whole entry, looked up): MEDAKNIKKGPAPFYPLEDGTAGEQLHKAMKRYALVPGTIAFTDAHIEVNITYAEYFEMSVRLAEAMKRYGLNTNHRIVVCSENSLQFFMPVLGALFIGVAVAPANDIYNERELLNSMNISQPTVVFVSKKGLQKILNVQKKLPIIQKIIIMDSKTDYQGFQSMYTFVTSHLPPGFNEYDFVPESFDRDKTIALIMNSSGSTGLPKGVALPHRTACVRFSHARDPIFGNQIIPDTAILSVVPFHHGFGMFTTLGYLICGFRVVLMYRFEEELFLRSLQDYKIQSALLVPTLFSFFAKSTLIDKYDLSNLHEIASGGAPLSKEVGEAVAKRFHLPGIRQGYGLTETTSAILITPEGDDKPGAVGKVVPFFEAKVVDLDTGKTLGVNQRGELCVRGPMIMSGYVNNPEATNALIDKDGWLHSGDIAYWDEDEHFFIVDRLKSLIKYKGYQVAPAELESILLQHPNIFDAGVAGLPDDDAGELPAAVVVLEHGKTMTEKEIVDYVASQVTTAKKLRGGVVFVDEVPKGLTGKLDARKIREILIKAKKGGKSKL
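Luminescence read by CCD imager after adding enzyme (10nM final) to wells holding compound, titrated in qHTS. Substrates 10uM each D-luciferin and ATP; buffer 50mM Tris acetate pH 7.5, 10mM Mg acetate, Tween-20, BSA.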
HEK cytotox: HEK 293 cell cytotoxicity; HEK 293 viability, ATP luminescence (CellTiter-Glo), 48-72 h; 94,000 compounds, 6.6% hits; AID 1345083; Potency, µM (doses to about 115 µM), for inactives: at the highest dose activity change, negative = cytotoxicity, hits mostly inhibitors; further: nearly all actives have a fitted effect of over 60% in size
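HEK 293 cells at 250 cells/well were exposed to compounds by pintool transfer for 48 or 72 hr at 37 degree Celsius, 5% CO2. Viability was read as ATP-coupled luminescence with CellTiter-Glo after 10 min at room temperature.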
HEK293 viab: counter-screen for SNCA expression inhibitors: cell viability; HEK-293-SNCA-luc viability, GF-AFC fluorescence, 24 h; Potency, µM (highest dose often 57.1 µM), for the others: at the top dose activity change, negative = cytotoxicity, actives largely listed as cytotoxic; 150,000 compounds, 0.12% hits;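 further: 0% = DMSO-treated cells and -100% = medium-only wells without cells; nearly all actives have a fitted effect of over 30% in size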
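HEK-293-SNCA-luc cells (1500/well) plated 24 h, then exposed 24 h to a dilution series; GF-AFC added 30 min at 37C, fluorescence 405/540 nm; normalised to medium-only and DMSO wells, Hill fit.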
hNpr1 antagonist: blocks ANP-stimulated signaling of human Npr1 receptor. P16066. HEK293 hNpr1 GloSensor cGMP, ANP-stimulated luminescence. Potency, µM (titrated, usually from 46.3 µM), inactives show at the highest dose activity change, negative = inhibition, hits mostly inhibitors. 76,000 compounds, 1.6% hits. AID 1347048; calls by dose curve; further: nearly all actives have a fitted effect of over 60% in size
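HEK293 cells stably expressing human Npr1 and cGMP GloSensor pGS-40F, loaded 2 h with 2% GloSensor reagent, given compound 30 min at room temperature. Luminescence read before and 20 min after 0.1 nM hNppA.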
SNCA expr inhib: reduces expression of the alpha-synuclein gene; HEK-293 SNCA-luciferase knock-in, luminescence, 24 h; Potency, µM (series often up to 57.2 µM), for inactives: at the top dose activity change, negative = inhibition, actives largely listed as inhibitors; 140,000 compounds, 0.17% hits; AID 1671194;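 further: plate controls were DMSO cells for no effect and cell-free wells for full effect; nearly all actives have a fitted effect of over 45% in size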
The depositor's hits bear a star; [ ] = another dose, or the depositor's remark. Unless noted, the call rests on the fitted dose curve; in most records, active means well fitted curve in the direction sought with a large enough effect; inconclusive means small, poorly fitted or top-dose-only effect, or another doubt; inactive means no such curve, though single readings can be large; an effect the other way counts as inactive or inconclusive. Unless noted, on the % scale 0 is the no-effect control and ±100 the full control effect; potency means the concentration at half of the fitted maximal effect.

For c1ccc(CN2CCC[C@H]2c2nc(-c3ccc(OC4CCCCC4)nc3)no2)nc1 the results were NIH3T3 tox 45µM*, Luciferase inh inconclusive, HEK cytotox 63µM*, HEK293 viab -10%[87.6 µM], hNpr1 antagonist inconclusive and SNCA expr inhib 79%[87.6 µM].
`C[C@]1(CO)[C@H]2Cc3sc(NC(=O)c4ccc(F)cc4)nc3[C@@H](CC(=O)O)[C@]2(C)CC[C@H]1O` gave NIH3T3 tox -1%, Luciferase inh inactive, HEK cytotox 3%, HEK293 viab 5%, hNpr1 antagonist 1% and SNCA expr inhib -10%.
`Cc1ccc(-c2cc3c(=O)n(CCNC(=O)c4cccc(Cl)c4)ccn3n2)cc1C` gave NIH3T3 tox inconclusive, Luciferase inh inactive, HEK cytotox inconclusive, HEK293 viab -4%, hNpr1 antagonist -6% and SNCA expr inhib 58%.
Cc1ccc(C(=O)NC2CCN(c3nccc(Nc4ccccc4F)n3)CC2)cc1 was read as NIH3T3 tox inconclusive, HEK cytotox 22µM*, HEK293 viab -1%[12.5 µM] and SNCA expr inhib -5%.
COC1CCN(C(C)=O)CC(=O)N(C)c2ccccc21 (stereo not given) was read as NIH3T3 tox inconclusive and HEK cytotox 0%.
`COc1ccc(-c2cnc([C@@H]3COCCN3Cc3cn(C)c4ccccc34)[nH]2)cc1` gave NIH3T3 tox 63µM*, Luciferase inh inactive, HEK cytotox inconclusive, HEK293 viab inconclusive, hNpr1 antagonist inconclusive and SNCA expr inhib inconclusive.
For O=C(NCc1ccccc1Cl)C1CCN(C(=O)c2ncn3c2COC(c2ccc(F)cc2)C3)CC1 (stereo not given) the results were NIH3T3 tox inactive, Luciferase inh inconclusive, HEK cytotox 0%, HEK293 viab -5%, hNpr1 antagonist 5% and SNCA expr inhib 1%.
Screening COCC(=O)NC1CCN(Cc2cccc(-c3ccc(F)c(F)c3)c2)CC1 returned NIH3T3 tox inconclusive, HEK cytotox inconclusive, HEK293 viab inconclusive and SNCA expr inhib -15%.
`Fc1ccccc1-c1cc2c(ccn2Cc2ccncc2)c(N2CCOCC2)n1` gave NIH3T3 tox 35µM*, Luciferase inh inactive, HEK cytotox 89µM*, HEK293 viab -14%[87.6 µM], hNpr1 antagonist -1%[70.6 µM] and SNCA expr inhib -21%[87.6 µM].
For Cc1cnn(Cc2cc(C(=O)N3CC[C@@H](n4c(=O)n(C)c5cccnc54)C3)no2)c1 the results were NIH3T3 tox -9%, HEK cytotox 3%, HEK293 viab 0% and SNCA expr inhib -9%.
Screening O=C(NCc1ccccc1F)C1CCc2nnc(CN[S+](=O)([O-])c3ccccc3Cl)n21 (stereo not given) returned NIH3T3 tox -25%, HEK cytotox -8%, HEK293 viab -3% and SNCA expr inhib inconclusive.
`COc1cccc(-c2noc(-c3ccc(-c4ccc(O)cc4)nc3)n2)c1OC` gave NIH3T3 tox 45µM*, Luciferase inh inconclusive, HEK cytotox inconclusive, HEK293 viab 5%, hNpr1 antagonist -1% and SNCA expr inhib -6%.
Screening O=C(NCCNC(=O)c1ccc(C(F)(F)F)cc1)c1ccc(-c2cccc(C(F)(F)F)c2)cc1 returned NIH3T3 tox -2% and HEK cytotox 5%.
Screening O=C(NCCCc1ccccc1)C1CCCN(Cc2cccc(-c3ccsc3)c2)C1 (stereo not given) returned NIH3T3 tox 35µM* and HEK cytotox 40µM*.
Screening CC(C)(N)C(=O)N1CCN(c2nc(-c3ccccc3)nc3c2CCC3)CC1 returned NIH3T3 tox inconclusive, Luciferase inh inactive, HEK cytotox 50µM*, HEK293 viab 2%, hNpr1 antagonist -1% and SNCA expr inhib -28%.
`CC(C)NC(=O)N1CCCC1C(=O)N1CCCC(c2nc3ncccc3[nH]2)C1` (stereo not given) gave NIH3T3 tox -13%, HEK cytotox -1%, HEK293 viab 11% and SNCA expr inhib -1%.
`Oc1ccccc1CN1CCNc2cnc(Oc3ccccc3)cc2C1` gave NIH3T3 tox inconclusive, Luciferase inh inactive, HEK cytotox 79µM*, HEK293 viab 2%[87.6 µM], hNpr1 antagonist inconclusive and SNCA expr inhib -26%[87.6 µM].
For COC(=O)N1CCN(c2nccc(Nc3ccccc3Cl)n2)CC1 the results were NIH3T3 tox inconclusive, HEK cytotox inconclusive, HEK293 viab 9% and SNCA expr inhib 132%.
`COc1ccc(CN2CC[C@H](c3nc4ccc(OC)cc4[nH]3)C2)cc1` gave NIH3T3 tox inconclusive, Luciferase inh inconclusive, HEK cytotox inconclusive, HEK293 viab -7%[87.6 µM], hNpr1 antagonist -4%[70.6 µM] and SNCA expr inhib 16%[87.6 µM].
Screening CCNc1nccc(N2CCC(CC(=O)NCC(C)C)CC2)n1 returned NIH3T3 tox inconclusive, Luciferase inh inactive, HEK cytotox inconclusive, HEK293 viab -14%, hNpr1 antagonist -7% and SNCA expr inhib -26%.
Screening CNC(=O)CN1C(=O)CN(C(=O)c2ccc(F)cc2)CCC(OC)c2ccccc21 (stereo not given) returned NIH3T3 tox inconclusive and HEK cytotox -22%.
COc1cccc(-c2cc(C3CCN(C(=O)Nc4ccc(F)cc4)CC3)[nH]n2)c1 was read as NIH3T3 tox inconclusive, Luciferase inh inactive, HEK cytotox inconclusive, HEK293 viab 6%, hNpr1 antagonist 1% and SNCA expr inhib -11%.
Screening COC(=O)[C@@H]1C2CC3c4[nH]c5ccccc5c4CCN3CC2CC[C@@H]1O (stereo not given in full) returned HEK293 viab -5%.
For O=C(NC1CCN(Cc2ccc(-c3ccsc3)cc2)C1)c1ccccc1 (stereo not given) the results were NIH3T3 tox inconclusive, HEK cytotox 45µM*, HEK293 viab inconclusive and SNCA expr inhib -14%[87.6 µM].
For O=C1COc2ccc(Nc3ccccc3)nc2CN1CCOc1ccccc1 the results were NIH3T3 tox inconclusive, Luciferase inh inconclusive, HEK cytotox inconclusive, HEK293 viab -13%[87.6 µM], hNpr1 antagonist inconclusive and SNCA expr inhib -15%[87.6 µM].
Screening COc1ccc2nc([C@H]3CCN(C4CCN(C)CC4)C3)[nH]c2c1 returned NIH3T3 tox -24%[174 µM], Luciferase inh inconclusive, HEK cytotox -24%[172 µM], HEK293 viab 6%[87.6 µM], hNpr1 antagonist 6%[70.6 µM] and SNCA expr inhib 33%[87.6 µM].

High-throughput results from PubChem BioAssay.
